CHX counter: counter-screen hit for Shiga toxin inhibitors, cycloheximide | max response, % | cell reporter, cycloheximide protein synthesis inhibition counterscreen | 300,000 tested, 12% active; in the data active means max response mostly above about 13%, no sharp cut-off; inactive means mostly below about 14%; further: read at 38.3 µM for the half of the compounds with a filed dose; 0% is about no effect
SARS PLP yeast: SARS-CoV PLP inhibition in yeast; S. cerevisiae expressing SARS-CoV PLpro, growth rescue; AID 485353; Potency, µM (top dose mostly 32.9 µM), inactives show top-dose activity, positive = growth rescue, hits mostly activators; 330,000 tested, 0.19% active; calls by dose curve; further: potency means the concentration at half of the fitted maximal effect; 0% is about no effect; nearly all actives have a fitted effect of over 55% in size
Pf growth 96h: P. falciparum growth inhibition at 96 hours. 320,000 tested, 6.9% active. Potency, µM (titrated, usually from 28.7 µM), inactives show at the highest dose activity change, negative = inhibition, actives largely listed as inhibitors. P. falciparum luciferase reporter growth, 96 h; further: potency means the concentration at half of the fitted maximal effect; on the % scale 0 is the no-effect control and ±100 the full control effect
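P. falciparum expressing integrated firefly luciferase grown in erythrocytes (2% hematocrit, 0.05% parasitemia final) with compounds for 96 hours at 37 C, 5% CO2. Growth inhibition read as loss of luminescence after adding luciferase detection reagent.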
NS1 inh: inhibitors of influenza NS1 protein function; 270,000 tested, 0.4% active; Potency, µM (series often up to 46.1 µM), inactives show at the highest dose activity, positive = more growth; calls by dose curve; further: potency means the concentration at half of the fitted maximal effect; actives are rising curves; nearly all actives have a fitted effect of over 50% in size
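Compounds were scored for reversing the slow growth caused by influenza A NS1 in S. cerevisiae, measured by optical density at 600 nm. Assay medium contained 2% galactose at pH 6.0; NS1-free yeast of the same strain were the positive control.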
Shiga inhibitor: Shiga toxin inhibition. inhibition, % at 38.7 µM. 290,000 tested, 9.2% active. AID 2315. Vero cells, Shiga toxin protein synthesis inhibition reporter; in the data active means inhibition mostly above about 28%, no sharp cut-off; inactive means mostly below about 43%; further: 0% is about no effect
Pf growth 48h: P. falciparum growth inhibition at 48 hours (one generation); P. falciparum luciferase growth in erythrocytes, 48 h; Potency, µM (titrated, usually from 28.7 µM), for inactives: at the highest dose activity change, negative = inhibition, usual class: inhibitors; 310,000 tested, 5.9% active; AID 504832; further: potency means the concentration at half of the fitted maximal effect; on the % scale 0 is the no-effect control and ±100 the full control effect
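Firefly luciferase activity from engineered P. falciparum reports growth; inhibitors lower the luminescent signal. Cultures contained 2% hematocrit erythrocytes at 0.1% final parasitemia.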
* = called active by the depositor. The list is not random: actives were taken first. Their share in the collection is about 21%. Unless noted, the call rests on the fitted dose curve; in most records, active means well fitted inhibition curve with a large enough effect; inconclusive means small, poorly fitted or top-dose-only effect, or another doubt; inactive means no such curve, though single readings can be large or run the other way.

COc1cccc(CNC(=O)CCc2nc3cc(S(=O)(=O)N4CCOCC4)ccc3n2C)c1 was read as SARS PLP yeast -1%, Pf growth 96h inconclusive and Pf growth 48h -13%.
Cc1cccc(C)c1NC(=O)CNC(=O)c1cccnc1 was read as CHX counter -1, SARS PLP yeast -3%, Pf growth 96h 35%, NS1 inh 2%, Shiga inhibitor -4 and Pf growth 48h 33%.
`COc1ccc(/C=C/C(=O)CC(O)(c2ccccc2)C(F)(F)F)cc1` (stereo unspecified) gave CHX counter -2, SARS PLP yeast -41%, Pf growth 96h inconclusive, NS1 inh -39%, Shiga inhibitor -2 and Pf growth 48h 13µM*.
For O=[N+]([O-])c1ccc(Oc2ccc(/C=N/O)cc2)nc1 the results were CHX counter 1, SARS PLP yeast 0%, Pf growth 96h -13%, NS1 inh 4%, Shiga inhibitor -17 and Pf growth 48h 0%.
`O=C(Nc1nc2ccccc2[nH]1)c1cc2ccccc2o1` gave CHX counter 35*, SARS PLP yeast 9%, Pf growth 96h -4%, NS1 inh -1%, Shiga inhibitor 54* and Pf growth 48h -22%.
`COc1ccccc1N1CCN(C(=O)c2cc3c(s2)-c2ccccc2OC3)CC1` gave CHX counter -5, SARS PLP yeast -10%, Pf growth 96h 5%, NS1 inh -51%, Shiga inhibitor -3 and Pf growth 48h 21%.
COc1ccc(CC(=O)Nc2ccc(N3CCOCC3)cc2)cc1S(=O)(=O)N1CCOCC1 was read as CHX counter 10, SARS PLP yeast 0%, Pf growth 96h -6%, NS1 inh 3%, Shiga inhibitor -6 and Pf growth 48h 15%.
For Cc1cc(C)cc(NC(=O)COC(=O)c2n[nH]c3ccccc23)c1 the results were CHX counter 31, SARS PLP yeast 0%, Pf growth 96h 76%, Shiga inhibitor 65* and Pf growth 48h 55%.
`CCc1cccc2c(C#N)cn(CC(=O)NCc3ccco3)c12` gave CHX counter 1, SARS PLP yeast 1%, NS1 inh 11%, Shiga inhibitor 15 and Pf growth 48h 10µM*.
`COc1cc(NC(=O)C/C(C)=N/NC(=O)c2cccc(O)c2)c(OC)cc1Cl` gave CHX counter 30*, SARS PLP yeast -3%, Pf growth 96h 14%, NS1 inh 12%, Shiga inhibitor 129* and Pf growth 48h 14%.
Nc1nnc(SCC(=O)OCC(=O)NC23CC4CC(CC(C4)C2)C3)s1 was read as CHX counter -1, SARS PLP yeast -2%, Pf growth 96h -2%, Shiga inhibitor 5 and Pf growth 48h 13µM*.
For Cc1cccc(C(=O)NNC(=O)c2ccccc2O)c1 the results were CHX counter 39*, SARS PLP yeast -3%, Pf growth 96h 0%, NS1 inh -17%, Shiga inhibitor 38* and Pf growth 48h 64%.
For CCOC(=O)Cn1cncc1-c1ccc([N+](=O)[O-])cc1 the results were CHX counter 72*, SARS PLP yeast 12%, Pf growth 96h -8%, NS1 inh 4%, Shiga inhibitor 84* and Pf growth 48h 29%.
Screening CC(=O)c1ccc(S(=O)(=O)N2CCCC2)cc1 returned CHX counter 43*, SARS PLP yeast 3%, NS1 inh 8%, Shiga inhibitor 82* and Pf growth 48h 7%.
For CC(C)NC(=S)N/N=C/c1ccccc1[N+](=O)[O-] the results were CHX counter 22*, SARS PLP yeast 17%, Pf growth 96h -18%, NS1 inh -1%, Shiga inhibitor 46 and Pf growth 48h inconclusive.
Screening Cc1cc(NC(C)c2ccccc2)n2ncc(-c3ccccc3)c2n1 (stereo unspecified) returned CHX counter 44*, SARS PLP yeast -6%, Pf growth 96h 137%, NS1 inh -2%, Shiga inhibitor 69* and Pf growth 48h 106%.
O=c1cc(O)c2c(=O)n(-c3ccccc3)c3c(c2o1)CCCCCC3 was read as CHX counter -6, SARS PLP yeast inconclusive, Pf growth 96h -32%, NS1 inh -5%, Shiga inhibitor -11 and Pf growth 48h -4%.
CC(=O)Nc1ccc(NC(=O)COC(=O)c2c(C)nn(-c3ccccc3)c2C)cc1 was read as CHX counter -1, SARS PLP yeast -6%, Pf growth 96h inconclusive, NS1 inh -1%, Shiga inhibitor 2 and Pf growth 48h -24%.
`O=C(CCN1CCC(c2cccs2)=N1)c1cccs1` gave CHX counter 42*, SARS PLP yeast -3%, Pf growth 96h 38%, NS1 inh -45%, Shiga inhibitor 69* and Pf growth 48h 59%.
CCC(NC(=S)NC1CCCCC1)c1ccc(C(C)C)cc1 (stereo unspecified) was read as CHX counter -3, SARS PLP yeast -8%, Pf growth 96h 3.3µM*, NS1 inh -78%, Shiga inhibitor 4 and Pf growth 48h 8.3µM*.
Screening Cc1cc(F)ccc1NS(=O)(=O)c1c(C(=O)N2CCOCC2)c(C)n(C)c1C returned CHX counter -3, SARS PLP yeast 1%, Pf growth 96h -22%, NS1 inh inconclusive, Shiga inhibitor -17 and Pf growth 48h -10%.
CCOc1ccccc1NC(=S)NC1CC2CCC1C2 (stereo unspecified) was read as CHX counter 6, SARS PLP yeast -2%, Pf growth 96h 5.2µM*, NS1 inh -68%, Shiga inhibitor -1 and Pf growth 48h inconclusive.
Screening CCN(CC(=O)Nc1ccc(NC(C)=O)cc1)C(=O)c1cccnc1Sc1ccc(C)c(C)c1 returned SARS PLP yeast -1%, Pf growth 96h 1% and Pf growth 48h inconclusive.
For CCOC(=O)/C(=N\Nc1ccc(Br)cc1)N1CCN(c2ccccc2OC)CC1 the results were CHX counter 1, SARS PLP yeast -12%, Pf growth 96h inconclusive, NS1 inh 1%, Shiga inhibitor 24 and Pf growth 48h 15µM*.
`CCN1C(=O)C2(Nc3ccccc3-c3nc4ccccc4n32)c2cc(OC)ccc21` (stereo unspecified) gave CHX counter -4, SARS PLP yeast 9%, Pf growth 96h 5%, NS1 inh 6%, Shiga inhibitor -24 and Pf growth 48h 9.3µM*.
Screening Cc1ccc(C(=C2C3C=CC2C2C(=O)NC(=O)C32)c2ccc(C)cc2)cc1 (stereo unspecified) returned CHX counter -4, SARS PLP yeast -1%, Pf growth 96h 14%, NS1 inh -5% and Shiga inhibitor -13.
O=C(c1ccc(COc2ccccc2Cl)o1)N1CCOCC1 was read as CHX counter -3, SARS PLP yeast 0%, Pf growth 96h -20%, NS1 inh -20%, Shiga inhibitor 11 and Pf growth 48h 17%.
